Results as given in PubChem BioAssay (NCI).
Compounds without any hit were thinned out: in the full panel of roughly 83,000, 20% have a hit.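 Single-dose data. Exposure time 48 hours. Values below 10 considered active.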 Calls of active or inactive are those of the source.

system: HL-60(TB) leukemia; assay: NCI-60 one-dose screen, 48 h (100 = growth as untreated, 0 = no growth, -100 = all killed); conditions: 10 µM unless noted

Structure (SMILES) | growth
c1ccc([Se]CCCN2CCN(CCC[Se]c3ccccc3)CC2)cc1 | 105% (inactive)
COc1cccc(-c2nn(C)c3sc(C(=O)NCCN4CCN(c5ccccc5F)CC4)cc23)c1 | 8.08% (active)
COc1ccc(C2=Nc3c(N)nc(N)nc3NC(c3cccc(Nc4ccnc5cc(C(F)(F)F)ccc45)c3)C2)cc1 (stereo not given) | 81.6% (inactive)
COc1ccc(C2Nc3c(c(C(C)(C)C)nn3-c3ccccc3)C(=O)CS2)cc1 (stereo not given) | 129% (inactive)
CCCCCCCCCCCCCC[n+]1ccccc1 | -70.3% (active)
Cc1cccc2cc(/C=C/C(=O)/C=C/c3ccc(Cl)cc3)c(=O)[nH]c12 | 44.2% (inactive)
NCCn1cc(-c2nc(-c3c[nH]c4ncccc34)cs2)c2cc(F)ccc21 | 62% (inactive)
Nc1nc(Cl)nc2c1ncn2C1O[C@H](CO)[C@@H](O)[C@@H]1F (stereo not given in full) | -34.8% (active)
Nc1ccc2ccc(N)cc2c1 | 97.4% (inactive)
COc1ccc(-c2nc3sccn3c2-c2ccnc(NCCCNS(=O)(=O)c3ccc4ccccc4c3)n2)cc1 | 66.1% (inactive)
Cc1ccc(Oc2nc3ccccc3cc2-c2nnc(Cn3c(COc4ccccc4)nc4ccccc43)o2)cc1 | -18.2% (active)
CC(=O)N[C@@H](CNC(=O)c1cc(NC(=O)c2cc(NC(=O)c3cc(NC(=O)c4nccn4C)cn3C)cn2C)cn1C)CC(=O)Nc1cn(C)c(C(=O)Nc2cc(C(=O)Nc3cc(C(=O)Nc4cc(C(=O)NCCCN(C)CCCNC(=O)c5cccc(C(=O)O)c5)n(C)c4)n(C)c3)n(C)c2)n1 | 109% (inactive)
O=C1C(Cl)=C(NCCN2CCOCC2)C(=O)c2ncccc21 | -45.5% (active)
CCOC(=O)/C(C#N)=C\Nc1ccc2ncnc(Nc3ccc(Cl)cc3Cl)c2c1 | 108% (inactive)
N#C/C(=C\c1ccc(C#N)cc1)C(=O)c1ccccc1 | 92.7% (inactive)
Brc1ccc(-c2cnc3nonc3n2)cc1 | 19.6% (inactive)
O=C1C=Cc2ccccc2/C1=C/c1[nH]c(=O)[nH]c1O | 43.3% (inactive)
O=C(/C=C\c1ccc2ccccc2n1)c1cc(Cl)ccc1O | 89.8% (inactive)

Structure (SMILES) | growth
CCO/C=N/C1=C(C#N)C(c2ccc(Cl)cc2)c2sc3c(F)cccc3c2O1 (stereo not given) | 56.2% (inactive)
CCn1cnc(C[C@H](NC(=O)[C@@H](NC(=O)Nc2cc(C(F)(F)F)cc(C(F)(F)F)c2)C(C)C)C(=O)OC)c1 | -75.7% [100 µM] (active)
O=C(Nc1ccc(F)cc1)c1c(NC(=O)C(F)(F)F)sc2c1CCCCC2 | 17.1% (inactive)
O=C(/C=C1\C(=O)N(Cc2ccccc2)c2ccccc21)c1ccc(OCCN2CCCCC2)cc1 | 7.79% (active)
CCOC(=O)c1ccc2c(c1)nc(-c1ccccc1)n2C1CCCCC1 | 63.1% (inactive)
O=C(N=c1n(-c2ccccc2)nc2n1CCN2C1=NCCN1)c1ccc(Cl)cc1 | 95.8% (inactive)
CCCCCCCC(=O)SCC/C=C/[C@@H]1CC(=O)NCc2cccc(n2)CN(Cc2ccc(Cl)cc2)CC(=O)N[C@@H](C(C)C)C(=O)O1 | 13% (inactive)
C=C(C)[C@@H]1CC[C@]2(C=O)CC[C@]3(C)[C@H](CC[C@@H]4[C@@]5(C)C/C(=C/c6cccnc6)C(=O)C(C)(C)[C@@H]5CC[C@]43C)[C@@H]12 | 25.9% (inactive)
O=C(Nc1ccc(-c2nc3ccc(NC(=O)c4ccc(Cl)cc4)cc3[nH]2)cc1)c1ccc(Cl)cc1 | -45.9% (active)
N=C(N)c1ccc(-c2ccc(-c3cccs3)s2)cc1 | -46.6% (active)
Cn1cc2c(c1)-c1nc(Nc3ccccc3)ncc1CC2 | 97.3% (inactive)
COc1ccc(/C=c2\nc3n(-c4ccccc4)c4nc5c6c(sc5c(=N)n4n-3c2=O)CCCC6)cc1 | 101% (inactive)
CC1(C)C(=O)/C(=C\c2ccc(C(F)(F)F)cc2)C[C@]2(C)[C@H]3CC[C@@H]4[C@H]5[C@H](C(=O)/C=C/c6ccc(C(F)(F)F)cc6)CC[C@]5(CO)CC[C@@]4(C)[C@]3(C)CC[C@@H]12 | 92% (inactive)
CCNc1ccc(-c2nc3ccccc3n3cccc23)cc1 | 86% (inactive)
OCCCCc1nccc2c1[nH]c1ccccc12 | 73.7% (inactive)
CCOC(=O)/C(=C\c1ccccc1Cl)P(=O)(OCC)OCC | 10.8% (inactive)
CN(C)c1ccc(/C=N\NC(=O)c2ccc3nc(-c4ccc(Cl)cc4)[nH]c3c2)cc1 | 37.4% (inactive)
